Experimental data from PubChem BioAssay (NCATS).
Records with an inconclusive call do not appear. Entries that show only a call come without a potency. A number with no mark means an inactive call. Activity calls are given as the source filed them. Calls follow the shape of the dose curve; as a rule, active = well fitted curve in the direction sought with a large enough effect; inconclusive = small, poorly fitted or top-dose-only effect, or another doubt; inactive = no such curve, though single readings can be large; an effect the other way counts as inactive or inconclusive.

Assays:
[1] = biological target: Rap guanine nucleotide exchange factor 3 (Homo sapiens) (UniProt O95398); assay: Confirmatory qHTS for antagonist of cAMP-regulated guanine nucleotide exchange factor 3 (EPAC1) (AID 1645880); also: nearly all actives have a fitted effect of over 55% in size; also: potency is read from the fitted curve at half-maximal effect
Rap guanine nucleotide exchange factor 3 (Homo sapiens), sequence (O95398 whole entry, looked up): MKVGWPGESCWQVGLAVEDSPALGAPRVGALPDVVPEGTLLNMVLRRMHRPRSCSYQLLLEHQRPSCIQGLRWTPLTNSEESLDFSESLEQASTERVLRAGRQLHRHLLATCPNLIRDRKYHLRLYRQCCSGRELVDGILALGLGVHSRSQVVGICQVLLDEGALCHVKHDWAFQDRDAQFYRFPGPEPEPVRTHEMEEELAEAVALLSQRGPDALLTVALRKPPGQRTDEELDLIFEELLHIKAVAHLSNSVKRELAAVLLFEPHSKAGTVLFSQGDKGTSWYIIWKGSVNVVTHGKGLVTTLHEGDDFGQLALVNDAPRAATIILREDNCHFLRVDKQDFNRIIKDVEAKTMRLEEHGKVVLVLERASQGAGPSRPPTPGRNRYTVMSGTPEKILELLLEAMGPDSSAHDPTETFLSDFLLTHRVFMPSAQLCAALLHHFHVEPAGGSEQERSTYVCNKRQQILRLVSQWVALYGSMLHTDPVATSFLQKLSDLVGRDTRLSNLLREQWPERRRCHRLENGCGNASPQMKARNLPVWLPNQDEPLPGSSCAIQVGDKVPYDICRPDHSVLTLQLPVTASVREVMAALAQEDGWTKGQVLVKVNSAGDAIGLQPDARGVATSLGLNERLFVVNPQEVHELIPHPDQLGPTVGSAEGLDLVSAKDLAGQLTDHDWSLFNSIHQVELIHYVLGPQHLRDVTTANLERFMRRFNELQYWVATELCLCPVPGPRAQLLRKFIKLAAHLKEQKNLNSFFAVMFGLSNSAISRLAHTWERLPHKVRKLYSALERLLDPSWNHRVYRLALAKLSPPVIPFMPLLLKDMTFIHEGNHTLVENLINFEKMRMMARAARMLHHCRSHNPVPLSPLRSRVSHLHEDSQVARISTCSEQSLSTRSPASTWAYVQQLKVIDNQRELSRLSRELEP
How it was run: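 Released BODIPY-GDP fluoresces less than Rap1-bound BODIPY-GDP; the signal is followed at 480/540 nm at 5-min intervals over 30 min, after 5 min at room temperature. Reactions contain 100 nM EPAC1, 250 nM RAP1B-BODIPY-GDP and 50 uM GDP; results are normalized to ATA and DMSO.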

[2] = biological target: Rap guanine nucleotide exchange factor 3 (Homo sapiens) (UniProt O95398); assay: Confirmatory qHTS for agonist of cAMP-regulated guanine nucleotide exchange factor 3 (EPAC1) (AID 1645881);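 also: EPAC1 catalysed release of BODIPY-GDP from Rap1B seen as fluorescence loss; nearly all actives have a fitted effect of over 75% in size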
[3] = biological target: Rap guanine nucleotide exchange factor 4 (Homo sapiens) (UniProt Q8WZA2); assay: Confirmatory qHTS for agonist of cAMP-regulated guanine nucleotide exchange factor 4 (EPAC2) (AID 1645884);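 also: nucleotide exchange releases bodipy-GDP from Rap1 and this lowers its fluorescence; nearly all actives have a fitted effect of over 65% in size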
Rap guanine nucleotide exchange factor 4 (Homo sapiens), sequence (Q8WZA2 whole entry, looked up): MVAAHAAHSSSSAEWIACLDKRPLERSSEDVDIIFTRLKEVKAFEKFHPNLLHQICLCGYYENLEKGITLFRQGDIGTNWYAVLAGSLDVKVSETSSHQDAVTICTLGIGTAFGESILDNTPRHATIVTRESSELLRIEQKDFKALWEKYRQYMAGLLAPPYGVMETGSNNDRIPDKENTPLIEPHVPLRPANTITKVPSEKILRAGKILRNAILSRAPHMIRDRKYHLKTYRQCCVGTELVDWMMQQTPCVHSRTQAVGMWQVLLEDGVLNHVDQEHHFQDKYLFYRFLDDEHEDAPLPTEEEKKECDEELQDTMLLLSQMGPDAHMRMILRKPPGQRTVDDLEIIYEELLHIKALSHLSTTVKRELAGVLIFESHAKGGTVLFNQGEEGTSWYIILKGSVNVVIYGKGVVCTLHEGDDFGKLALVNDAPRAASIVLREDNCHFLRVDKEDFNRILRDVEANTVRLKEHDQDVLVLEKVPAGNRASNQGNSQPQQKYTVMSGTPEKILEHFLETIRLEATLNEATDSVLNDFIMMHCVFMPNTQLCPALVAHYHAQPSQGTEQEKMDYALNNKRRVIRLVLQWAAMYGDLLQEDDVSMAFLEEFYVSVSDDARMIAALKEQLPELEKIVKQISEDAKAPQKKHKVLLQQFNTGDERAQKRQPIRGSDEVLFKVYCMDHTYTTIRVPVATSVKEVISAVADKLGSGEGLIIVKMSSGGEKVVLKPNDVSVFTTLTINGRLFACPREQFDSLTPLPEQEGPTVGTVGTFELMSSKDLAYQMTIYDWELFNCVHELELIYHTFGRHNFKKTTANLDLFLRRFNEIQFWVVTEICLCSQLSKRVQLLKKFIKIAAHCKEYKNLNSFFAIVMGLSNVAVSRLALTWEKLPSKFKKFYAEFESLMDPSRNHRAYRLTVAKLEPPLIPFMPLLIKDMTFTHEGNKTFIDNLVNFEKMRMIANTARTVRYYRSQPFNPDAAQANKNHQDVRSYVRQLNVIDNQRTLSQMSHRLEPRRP

[4] = biological target: Rap guanine nucleotide exchange factor 4 (Homo sapiens) (UniProt Q8WZA2); assay: Confirmatory qHTS for antagonist of cAMP-regulated guanine nucleotide exchange factor 4 (EPAC2) (AID 1645885); also: nearly all actives have a fitted effect of over 25% in size; also: potency is read from the fitted curve at half-maximal effect
[5] = biological target: Rap guanine nucleotide exchange factor 3 (Homo sapiens) (UniProt O95398); assay: Counterscreen qHTS for antagonist of cAMP-regulated guanine nucleotide exchange factor 3 (EPAC1) (AID 1645888)
How it was run: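 Measured: fluorescence of BODIPY-GDP bound to Rap1B, which falls as exchange proceeds. Conditions include 50 uM competing GDP, 5 and 30 min reads, and a later cAMP challenge for antagonist detection.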

Structure (SMILES) | Potency [1] | Potency [2] | activation [3] | Potency [4] | activity change, negative = inhibition [5] | Potency [3] | Potency [5] | outcome [4]
O=C(O)CN1C(=O)/C(=C\c2cc(Br)ccc2OCc2ccccc2F)SC1=S | 35.5 µM (active) | inactive | 4.56% [at 17.1 µM, percent relative to cAMP agonist control] | inactive | 18.9% [at 30.8 µM] | – | – | –
O=C(CCN1C(=O)/C(=C/c2cccs2)SC1=S)Nc1ccc(C(=O)O)c(O)c1 | 79.4 µM (active) | inactive | 0.91% [at 17.1 µM, percent relative to cAMP agonist control] | inactive | 19.6% [at 30.8 µM] | – | – | –
O=C1NC(=O)C(c2ccccc2)(c2ccccc2)N1S(=O)(=O)c1ccccc1 | inactive | inactive | – | inactive | – | inactive | inactive | –
Cc1ccc(OCCn2cccn2)c(C)c1 | inactive | inactive | – | inactive | – | inactive | inactive | –
CCOc1ccc(CCNC(=O)c2ccc3c(=O)[nH]c4c(C(=O)NC(C)C)sc(=S)n4c3c2)cc1 | 21.3 µM (active) | inactive | – | inactive | – | inactive | inactive | –
O=C1NN(c2cccc(Br)c2)C(=O)/C1=C/c1ccc(-c2cc([N+](=O)[O-])ccc2O)o1 | 16.9 µM (active) | inactive | – | inactive | – | inactive | inactive | –
Cc1noc(C)c1CSc1ncnc2sc(C)c(C)c12 | inactive | inactive | – | inactive | – | inactive | inactive | –
COc1ccccc1-c1ccc(Nc2cccc(C(F)(F)F)c2)nn1 | inactive | inactive | – | inactive | – | inactive | inactive | –
O=C(c1ccccc1)N1CCN(CCc2ccccn2)CC1 | inactive | inactive | – | – | – | inactive | inactive | inactive [at 12.7 µM]
Cc1cccc(-n2c(O)c(C=Nc3ccccc3O)c3ccccc3c2=O)n1 | inactive | inactive | – | inactive | – | inactive | inactive | –
Cc1cccc(CC2C(=O)Nc3ccccc32)c1 (stereo not given) | inactive | inactive | – | inactive | – | inactive | inactive | –
O=C(c1ccco1)N(Cc1cccc([N+](=O)[O-])c1)c1ccc(Br)cc1 | inactive | inactive | – | inactive | – | inactive | inactive | –
O=C(OCC(=O)N1CCN(S(=O)(=O)c2ccc(Cl)cc2)CC1)c1cccc(OC(F)F)c1 | inactive | inactive | 0.331% [at 17.1 µM, percent relative to cAMP agonist control] | inactive | -17.2% [at 30.8 µM] | – | – | –
COc1cc2c(cc1OC)C(c1ccccc1)N(C(=O)c1ccco1)CC2 (stereo not given) | inactive | inactive | – | inactive | – | inactive | inactive | –
Cn1c(SCc2c(Cl)cccc2Cl)nnc1-c1ccc2nonc2c1 | inactive | inactive | 10.1% [at 17.1 µM, percent relative to cAMP agonist control] | inactive | -10.9% [at 30.8 µM] | – | – | –
CC/C(=N/NC(=O)c1ccc2c(c1)OCO2)c1ccccc1O | 15.1 µM (active) | inactive | – | inactive | – | inactive | inactive | –
COc1ccc(C=C2SC(=O)NC2=O)cc1OC | inactive | inactive | 12% [at 17.1 µM, percent relative to cAMP agonist control] | inactive | 12.5% [at 30.8 µM] | – | – | –
Cc1ccc(CN2C(=O)CSC2c2ccccc2F)cc1 (stereo not given) | inactive | inactive | – | 33.8 µM (active) | – | inactive | inactive | –
